Screens (PubChem)
AmpC no deterg – qHTS Inhibitors of AmpC Beta-Lactamase (assay without detergent); P00811; AmpC nitrocefin hydrolysis, absorbance 480 nm, 0.0001% Triton; Potency, µM (series often up to 57.1 µM), hits mostly inhibitors; 330,000 tested, 0.52% active; also: nearly all actives have a fitted effect of over 20% in size
Target sequence (P00811 whole entry, looked up): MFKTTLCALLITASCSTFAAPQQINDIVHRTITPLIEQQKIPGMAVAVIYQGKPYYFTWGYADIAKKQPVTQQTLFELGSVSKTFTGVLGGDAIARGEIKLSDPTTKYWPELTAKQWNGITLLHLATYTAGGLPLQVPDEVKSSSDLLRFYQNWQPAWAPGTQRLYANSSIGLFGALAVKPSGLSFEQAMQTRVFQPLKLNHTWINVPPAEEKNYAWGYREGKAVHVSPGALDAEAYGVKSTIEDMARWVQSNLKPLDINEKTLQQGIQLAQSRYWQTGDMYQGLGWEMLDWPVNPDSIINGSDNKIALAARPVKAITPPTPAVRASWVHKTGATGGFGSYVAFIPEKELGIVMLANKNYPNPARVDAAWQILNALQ
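AmpC (5.3 nM in the dispensed reagent) in 20 mM phosphate pH 7.0 with 0.01% (detergent screen) or 0.0001% Triton X-100 was preincubated with compounds for 15 min at room temperature. Nitrocefin was then added from an 800 uM solution, and hydrolysis was followed at 480 nm.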
AmpC detergent – qHTS Inhibitors of AmpC Beta-Lactamase (assay with detergent); AmpC hydrolysis of nitrocefin, absorbance 480 nm, 0.01% Triton; Potency, µM (titrated, usually from 114 µM), actives largely listed as inhibitors; 370,000 tested, 0.041% active; also: nearly all actives have a fitted effect of over 25% in size
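AmpC (5.3 nM in the dispensed reagent) in 20 mM phosphate pH 7.0 with 0.01% (detergent screen) or 0.0001% Triton X-100 was preincubated with compounds for 15 min at room temperature. Nitrocefin was then added from an 800 uM solution, and hydrolysis was followed at 480 nm.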
SARS PLP yeast – qHTS of Yeast-based Assay for SARS-CoV PLP | Potency, µM (top dose mostly 32.9 µM), hits mostly activators | 330,000 tested, 0.19% active | S. cerevisiae expressing SARS-CoV PLpro, growth rescue; calls by dose curve; also: nearly all actives have a fitted effect of over 55% in size
RE007 growth inh – qHTS Assay for Inhibitors of the HIV-1 protein Vpr | S. pombe RE007 Vpr strain, BacTiter-Glo ATP luminescence, 24 h | 360,000 tested, 0.21% active | Potency, µM (doses to about 92.2 µM), most hits filed as inhibitors; active = well fitted falling curve with a large enough effect; inconclusive = small, poorly fitted or top-dose-only effect; inactive = no such curve, though single readings can be large or run the other way; also: nearly all actives have a fitted effect of over 50% in size
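Fission yeast strain RE007, carrying one chromosomally integrated HIV-1 vpr copy, was seeded at OD 0.01 in PMG+AL medium with 23 nL pinned compound. After 24 h at 30 °C and 99% humidity, viability was read by BacTiter-Glo luminescence.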
Sm TGR block – qHTS Assay for the Inhibitors of Schistosoma Mansoni Peroxiredoxins; purified TGR, DTNB reduction, TNB absorbance 405 nm; 360,000 tested, 3% active; AID 485364, 2010; Potency, µM (series often up to 114 µM), hits mostly inhibitors; Schistosoma mansoni thioredoxin glutathione reductase (TGR), Q962Y6; also: nearly all actives have a fitted effect of over 60% in size
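TGR 20 nM + NADPH 100 uM (dispensed conc.), cpd preinc 15 min RT; start with NADPH (500 uM addition) then DTNB (15 mM addition). Kinetic TNB absorbance, 405 nm filter. Four-parameter Hill fit across titration.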
TbPYK inhibitor – qHTS of Trypanosoma Brucei Inhibitors; Potency, µM (series often up to 76.8 µM), usual class: inhibitors; 410,000 tested, 0.12% active; TbPYK enzyme, Kinase-Glo Plus ATP luminescence, 45 min; also: nearly all actives have a fitted effect of over 50% in size
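ADP (130 uM final) triggers the TbPYK reaction after compound addition; incubation is 45 min at room temperature. Kinase-Glo Plus is then added and luminescence imaged. Normalized data are fitted to concentration-effect curves.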
A number is an active result; ! = not active in a repeat; [ ] = remark or other dose. Hits are enriched below; roughly 3.3% of the tested compounds scored in any of these assays. Unless noted, calls follow the shape of the dose curve; as a rule, active = well fitted curve in the direction sought with a large enough effect; inconclusive = small, poorly fitted or top-dose-only effect, or another doubt; inactive = no such curve, though single readings can be large; an effect the other way counts as inactive or inconclusive.

What do the screens show for `Cc1cccc(NC(=O)CN2C(=O)C3(SCC(=O)N3c3ccccc3)c3ccccc32)c1` (stereo not given)?
AmpC detergent: inactive; Sm TGR block: inactive; TbPYK inhibitor: inactive

How did COc1ccc(C(=O)NC(NC(=S)Nc2ccc(S(N)(=O)=O)cc2)C(Cl)(Cl)Cl)cc1 (stereo not given) do in these assays?
AmpC no deterg: 8.9µM; AmpC detergent: inactive; SARS PLP yeast: inactive; RE007 growth inh: inactive; Sm TGR block: inactive; TbPYK inhibitor: inactive

How did Cc1ccc(CN2CCNC(=O)C2CC(=O)NCC(F)(F)F)o1 (stereo not given) do in these assays?
AmpC no deterg: inactive; AmpC detergent: inactive; SARS PLP yeast: inactive; RE007 growth inh: inactive; Sm TGR block: 39.8µM; TbPYK inhibitor: inactive

What do the screens show for `CS(=O)(=O)c1nc(-c2cccs2)cc(C(F)(F)F)n1`?
AmpC no deterg: inactive; AmpC detergent: inactive; SARS PLP yeast: inactive; Sm TGR block: 7.9µM

Results for COc1ccc(C)c2sc(NC(=O)c3ccc(S(=O)(=O)N4CCOCC4)cc3)nc12 ?
AmpC detergent: inactive; Sm TGR block: inactive; TbPYK inhibitor: inactive

How did CS(=O)(=O)Nc1ccc(C(=O)Nc2ccccc2C(=O)N2CCCC2)cc1 do in these assays?
AmpC no deterg: inactive; AmpC detergent: inactive; SARS PLP yeast: 16µM; RE007 growth inh: inactive; Sm TGR block: inactive; TbPYK inhibitor: inactive

What do the screens show for `Cc1ccc(C(=O)COC(=O)c2cnccn2)cc1[N+](=O)[O-]`?
AmpC no deterg: inactive; AmpC detergent: inactive; SARS PLP yeast: inactive; RE007 growth inh: inactive; Sm TGR block: inactive; TbPYK inhibitor: inactive

Results for COC(=O)c1ccc(OC(=O)CS(=O)c2ccccc2[N+](=O)[O-])cc1 (stereo not given) ?
AmpC no deterg: inactive; AmpC detergent: inactive; SARS PLP yeast: inactive; RE007 growth inh: inactive; Sm TGR block: 22µM; TbPYK inhibitor: inactive

What do the screens show for `O=C(COc1ccccc1)N(Cc1cccnc1)c1nc2c(F)cccc2s1`?
AmpC detergent: inactive; Sm TGR block: inactive; TbPYK inhibitor: inactive[15.4 µM]

Results for O=C(Nc1ccccc1F)c1ccc(Cn2cc(Cl)cn2)cc1 ?
AmpC no deterg: inactive; AmpC detergent: inactive; SARS PLP yeast: inactive; RE007 growth inh: inactive; Sm TGR block: inactive; TbPYK inhibitor: inactive

What do the screens show for `COc1ccc(CNC(=O)CCc2c(C)c3cc4c(C)coc4cc3oc2=O)cc1`?
AmpC detergent: inactive; Sm TGR block: inactive; TbPYK inhibitor: inactive

How did COc1ccc(CCNC(=O)Cc2c(C)c3cc4c(C(C)(C)C)coc4c(C)c3oc2=O)cc1 do in these assays?
AmpC detergent: inactive; Sm TGR block: inactive; TbPYK inhibitor: inactive

What do the screens show for `CC(=O)c1cc(NC(=O)c2ccc(C)cc2)c(=O)oc1/C=C/N(C)C`?
AmpC no deterg: inactive; AmpC detergent: inactive; SARS PLP yeast: inactive; RE007 growth inh: inactive; Sm TGR block: inactive; TbPYK inhibitor: inactive

Results for CCCCn1ccnc1C ?
AmpC no deterg: inactive; AmpC detergent: inactive; SARS PLP yeast: inactive; RE007 growth inh: inactive; Sm TGR block: inactive; TbPYK inhibitor: inactive

Results for CCN(CC)c1ccc(NC2CC(=O)N(CCc3ccc(OC)cc3)C2=O)cc1 (stereo not given) ?
AmpC no deterg: inactive; AmpC detergent: inactive; SARS PLP yeast: inactive; RE007 growth inh: inactive; Sm TGR block: 10µM; TbPYK inhibitor: inactive

Results for CCCSc1ncc(Cl)c(C(=O)N(Cc2ccc(N(C)C)cc2)C2CCS(=O)(=O)C2)n1 (stereo not given) ?
AmpC detergent: inactive; Sm TGR block: inactive; TbPYK inhibitor: inactive

Results for Cc1ccc(-n2c(=O)[nH]cc(C(=O)N3CCc4ccccc43)c2=O)cc1C ?
AmpC no deterg: 10µM; AmpC detergent: inconclusive; SARS PLP yeast: inactive; RE007 growth inh: inactive; Sm TGR block: inactive; TbPYK inhibitor: inactive

Results for N#CC1=C(N)Oc2ccc3ccccc3c2C1c1cccnc1 (stereo not given) ?
AmpC no deterg: inactive; AmpC detergent: inactive; SARS PLP yeast: inactive; RE007 growth inh: inactive; Sm TGR block: 39.8µM; TbPYK inhibitor: inactive

Results for CCOc1ccc(C2C(=O)N(C3CCCCCC3)CC(=O)N2Cc2ccc(F)cc2)cc1OC (stereo not given) ?
AmpC detergent: inactive; Sm TGR block: inactive; TbPYK inhibitor: inactive

What do the screens show for `COc1ccc(C2=Nc3cccc4cccc(c34)N2)cc1`?
AmpC no deterg: inactive; AmpC detergent: inactive; SARS PLP yeast: inactive; RE007 growth inh: inactive; Sm TGR block: 50µM; TbPYK inhibitor: inactive

What do the screens show for `CC(C)N(c1ccccc1)c1ccc(NC(=O)CCl)cc1`?
AmpC no deterg: inactive; AmpC detergent: inactive; SARS PLP yeast: inactive; RE007 growth inh: inactive; Sm TGR block: 14.1µM; TbPYK inhibitor: inactive

What do the screens show for `Cc1ccc(S(=O)(=O)N(CC(=O)NCc2ccco2)C2CCCCC2)cc1`?
AmpC no deterg: inactive; AmpC detergent: inactive; SARS PLP yeast: inactive; RE007 growth inh: inactive; Sm TGR block: 45µM; TbPYK inhibitor: inactive

Results for O=C(CS(=O)c1ccc(C(F)(F)F)cc1[N+](=O)[O-])Oc1ccccc1 (stereo not given) ?
AmpC no deterg: inactive; AmpC detergent: inactive; SARS PLP yeast: inactive; RE007 growth inh: 45µM; Sm TGR block: 35µM; TbPYK inhibitor: inactive

How did O=C(COC(=O)CCC(=O)c1ccc(F)cc1)Nc1ccccc1 do in these assays?
AmpC no deterg: inactive; AmpC detergent: inactive; SARS PLP yeast: inactive; RE007 growth inh: inactive; Sm TGR block: inactive; TbPYK inhibitor: inactive

Results for COCCCNC(=O)CS(=O)(=O)Cc1nc(-c2ccccc2C)oc1C ?
AmpC no deterg: inactive; AmpC detergent: inconclusive; SARS PLP yeast: inactive; RE007 growth inh: inactive; Sm TGR block: 50.1µM; TbPYK inhibitor: inactive

Results for CCOC(=O)c1sc2ccccc2c1S(=O)(=O)NCc1ccc(F)cc1 ?
AmpC detergent: inactive; Sm TGR block: inactive; TbPYK inhibitor: inactive

What do the screens show for `CCOc1cc(C(=O)NCc2ccc3c(c2)OCO3)cc(OCC)c1OCC`?
AmpC no deterg: inactive; AmpC detergent: inconclusive; SARS PLP yeast: inactive; RE007 growth inh: inactive; Sm TGR block: 35µM; TbPYK inhibitor: inactive

Results for CCOC(=O)N1CCC(NC(=O)CSCc2nc(-c3sccc3C)oc2C)CC1 ?
AmpC no deterg: inactive; AmpC detergent: inactive; SARS PLP yeast: inactive; RE007 growth inh: inactive; Sm TGR block: 40µM; TbPYK inhibitor: inactive

Results for CC1CCN(S(=O)(=O)c2ccc3c(c2)c(=O)c(C(=O)NC(C)c2ccccc2)cn3C)CC1 (stereo not given) ?
AmpC detergent: inactive; Sm TGR block: inactive; TbPYK inhibitor: inactive

What do the screens show for `O=C(CCCn1c(=O)c2ccccc2n(Cc2cccc(Cl)c2)c1=O)NCCc1ccc(Cl)cc1`?
AmpC detergent: inactive; Sm TGR block: inactive; TbPYK inhibitor: inactive

What do the screens show for `CCCCCCC[n+]1ccc(-c2cc[n+](CCCCCCC)cc2)cc1`?
AmpC no deterg: inactive; AmpC detergent: inactive; SARS PLP yeast: inactive; RE007 growth inh: 6.31µM; Sm TGR block: inactive; TbPYK inhibitor: inactive

What do the screens show for `CC1(C)C(=O)OC(c2cccn2-c2ccc([N+](=O)[O-])cc2)C(C)(C)C1=O` (stereo not given)?
AmpC no deterg: inactive; AmpC detergent: inconclusive; SARS PLP yeast: inactive; RE007 growth inh: inactive; Sm TGR block: inactive; TbPYK inhibitor: inactive
